Assay results: PubChem BioAssay (NCATS)
Records with an inconclusive call do not appear. Where a call stands in place of a potency, no number is given. Activity calls are given as the source filed them. Calls come from the whole dose curve.

Assay: Primary qHTS for inhibitors of SARS-S pseudo-typed particle cell entry (AID 1479145); note: nearly all actives have a fitted effect of over 45% in size
Conditions: SARS-S pseudotyped particle cell entry, luciferase reporter; series mostly up to 57.1 µM

Question: Which Potency does the source give for `CC(=O)Nc1c(I)c(NC(C)=O)c(I)c(C(=O)O)c1I` here?
Answer: Its Potency is “inactive”.

Question: With `CC[N+](CC)(CC)CCOc1cccc(OCC[N+](CC)(CC)CC)c1OCC[N+](CC)(CC)CC` as the compound, how does the Potency read?
Answer: The Potency was “inactive”.

Question: Which Potency does the source give for `Cc1ccsc1/C=C/C1=NCCCN1C` here?
Answer: Its Potency is “inactive”.

Question: For `Cc1cc(NS(=O)(=O)c2ccc(N)cc2)nc(C)n1`, which Potency is on record?
Answer: The Potency was “inactive”.

Question: Which Potency does the source give for `C[C@]12CCC(=O)C=C1CC[C@H]1[C@@H]3CC[C@](O)(C(=O)CO)[C@@]3(C)C[C@H](O)[C@@]12F` here?
Answer: Its Potency is “inactive”.

Question: Which Potency does the source give for `c1ccc2c(CC3=NCCN3)cccc2c1` here?
Answer: The Potency was “inactive”.

Question: With `CCCCOC(=O)c1ccc(O)cc1` as the compound, how does the Potency read?
Answer: The Potency was “inactive”.

Question: For `CC(=O)OCC1=C(C(=O)O)N2C(=O)[C@@H](NC(=O)Cc3cccs3)[C@H]2SC1`, which Potency is on record?
Answer: The Potency was “inactive”.

Question: Which Potency does the source give for `COc1cc(C(=O)NC2CCCNC2)cc(OC)c1OC` (stereo unspecified) here?
Answer: The Potency was “inactive”.

Question: For `CC(C)c1ccc2oc3nc(N)c(C(=O)O)cc3c(=O)c2c1`, which Potency is on record?
Answer: The Potency was “inactive”.

Question: For `NC(=O)NC(=O)Cc1ccccc1`, which Potency is on record?
Answer: Its Potency is “inactive”.

Question: With `CC(=O)O[C@@H]1CC2C3CCc4cc(OC(=O)c5ccccc5)ccc4C3CCC2(C)[C@H]1OC(C)=O` (stereo partly specified) as the compound, how does the Potency read?
Answer: The Potency was “inactive”.

Question: With `NC(=O)c1ccccc1O` as the compound, how does the Potency read?
Answer: Its Potency is “inactive”.

Question: With `CCCCCCCCCCCCCCCCCC(=O)O` as the compound, how does the Potency read?
Answer: Its Potency is “inactive”.

Question: With `Cc1cc(NS(=O)(=O)c2ccc(N)cc2)no1` as the compound, how does the Potency read?
Answer: The Potency was “inactive”.

Question: With `CCCNC(C)C(=O)Nc1ccccc1C` (stereo unspecified) as the compound, how does the Potency read?
Answer: Its Potency is “inactive”.

Question: Which Potency does the source give for `CCOC(=O)NNc1ccc(N(CC)CC(C)O)nn1` (stereo unspecified) here?
Answer: Its Potency is “inactive”.

Question: For `CN1C(=O)OC(C)(C)C1=O`, which Potency is on record?
Answer: Its Potency is “inactive”.

Question: Which Potency does the source give for `CC1(C)O[C@@H]2C[C@H]3[C@@H]4C[C@H](F)C5=CC(=O)C=C[C@]5(C)[C@@]4(F)[C@@H](O)C[C@]3(C)[C@]2(C(=O)CO)O1` here?
Answer: The Potency was “inactive”.

Question: For `O=C1c2ccccc2C(=O)c2c1ccc(O)c2O`, which Potency is on record?
Answer: Its Potency is “inactive”.

Question: For `Cc1ncc(CO)c(CO)c1O`, which Potency is on record?
Answer: Its Potency is “inactive”.

Question: Which Potency does the source give for `Nc1nc(/C(=C/CC(=O)O)C(=O)N[C@@H]2C(=O)N3C(C(=O)O)=CCS[C@H]23)cs1` here?
Answer: The Potency was “inactive”.

Question: With `Cc1oc(=O)oc1CN1CCN(c2cc3c(cc2F)c(=O)c(C(=O)O)c2n3C(C)S2)CC1` (stereo unspecified) as the compound, how does the Potency read?
Answer: Its Potency is “inactive”.

Question: With `O=c1[nH]c(=O)n([C@H]2C[C@H](O)[C@@H](CO)O2)cc1I` as the compound, how does the Potency read?
Answer: The Potency was “inactive”.

Question: For `O=C(O)c1cc(=O)[nH]c(=O)[nH]1`, which Potency is on record?
Answer: Its Potency is “inactive”.

Question: Which Potency does the source give for `N#C[C@H]1C[C@H]2C[C@@H]2N1C(=O)[C@@H](N)C12CC3CC(CC(O)(C3)C1)C2` here?
Answer: Its Potency is “inactive”.

Question: Which Potency does the source give for `OCCOCCN1CCN(C2=Nc3ccccc3Sc3ccccc32)CC1` here?
Answer: Its Potency is “inactive”.

Question: Which Potency does the source give for `NS(=O)(=O)c1cc(C(=O)NN2C[C@H]3[C@H]4CCC(C4)[C@H]3C2)ccc1Cl` here?
Answer: Its Potency is “inactive”.

Question: Which Potency does the source give for `CCOC(=O)[C@H](CCc1ccccc1)N[C@H]1CCCN2CCC[C@@H](C(=O)O)N2C1=O` here?
Answer: Its Potency is “inactive”.

Question: With `O=C(CCOCCOCCOCCOCCC(=O)Nc1c(I)cc(I)c(C(=O)O)c1I)Nc1c(I)cc(I)c(C(=O)O)c1I` as the compound, how does the Potency read?
Answer: The Potency was “inactive”.

Question: With `C=CCc1ccc(O)c(OC)c1` as the compound, how does the Potency read?
Answer: The Potency was “inactive”.

Question: Which Potency does the source give for `CC(C)C(=O)c1c(C(C)C)nn2ccccc12` here?
Answer: Its Potency is “inactive”.

Question: Which Potency does the source give for `CCCC(O)C(CC)CO` (stereo unspecified) here?
Answer: Its Potency is “inactive”.

Question: With `CC(C)(O/N=C(\C(=O)N[C@@H]1C(=O)N2C(C(=O)[O-])=C(C[n+]3ccccc3)CS[C@H]12)c1csc(N)n1)C(=O)O` as the compound, how does the Potency read?
Answer: The Potency was “inactive”.

Question: With `Cn1c(=O)c2[nH]c(Br)nc2n(C)c1=O` as the compound, how does the Potency read?
Answer: The Potency was “inactive”.

Question: With `C=CC(N)CCC(=O)O` (stereo unspecified) as the compound, how does the Potency read?
Answer: The Potency was “inactive”.

Question: Which Potency does the source give for `CCCCCCOc1ccccc1C(N)=O` here?
Answer: Its Potency is “inactive”.

Question: For `CNC[C@H](O)[C@@H](O)[C@H](O)[C@H](O)CO`, which Potency is on record?
Answer: Its Potency is “inactive”.

Assay: Primary qHTS for Huh7 cytotoxicity: counterscreen for inhibitors of MERS-S pseudotyped particle cell entry (AID 1479147); note: potency is the fitted concentration of half-maximal effect
Conditions: cell viability read-out; series mostly up to 57.1 µM

Question: For `CC(=O)Nc1c(I)c(NC(C)=O)c(I)c(C(=O)O)c1I`, which Potency is on record?
Answer: The Potency was “inactive”.

Question: Which Potency does the source give for `CC[N+](CC)(CC)CCOc1cccc(OCC[N+](CC)(CC)CC)c1OCC[N+](CC)(CC)CC` here?
Answer: The Potency was “inactive”.

Question: Which Potency does the source give for `Cc1ccsc1/C=C/C1=NCCCN1C` here?
Answer: Its Potency is “inactive”.

Question: For `Cc1cc(NS(=O)(=O)c2ccc(N)cc2)nc(C)n1`, which Potency is on record?
Answer: Its Potency is “inactive”.

Question: With `C[C@]12CCC(=O)C=C1CC[C@H]1[C@@H]3CC[C@](O)(C(=O)CO)[C@@]3(C)C[C@H](O)[C@@]12F` as the compound, how does the Potency read?
Answer: The Potency was “inactive”.

Question: For `c1ccc2c(CC3=NCCN3)cccc2c1`, which Potency is on record?
Answer: Its Potency is “inactive”.

Question: With `CCCCOC(=O)c1ccc(O)cc1` as the compound, how does the Potency read?
Answer: Its Potency is “inactive”.

Question: Which Potency does the source give for `CC(=O)OCC1=C(C(=O)O)N2C(=O)[C@@H](NC(=O)Cc3cccs3)[C@H]2SC1` here?
Answer: Its Potency is “inactive”.

Question: With `COc1cc(C(=O)NC2CCCNC2)cc(OC)c1OC` (stereo unspecified) as the compound, how does the Potency read?
Answer: Its Potency is “inactive”.

Question: Which Potency does the source give for `CC(C)c1ccc2oc3nc(N)c(C(=O)O)cc3c(=O)c2c1` here?
Answer: The Potency was 10 µM (active).

Question: For `NC(=O)NC(=O)Cc1ccccc1`, which Potency is on record?
Answer: The Potency was “inactive”.

Question: Which Potency does the source give for `CC(=O)O[C@@H]1CC2C3CCc4cc(OC(=O)c5ccccc5)ccc4C3CCC2(C)[C@H]1OC(C)=O` (stereo partly specified) here?
Answer: Its Potency is “inactive”.

Question: For `NC(=O)c1ccccc1O`, which Potency is on record?
Answer: The Potency was “inactive”.

Question: With `CCCCCCCCCCCCCCCCCC(=O)O` as the compound, how does the Potency read?
Answer: Its Potency is “inactive”.

Question: With `Cc1cc(NS(=O)(=O)c2ccc(N)cc2)no1` as the compound, how does the Potency read?
Answer: Its Potency is “inactive”.

Question: With `CCCNC(C)C(=O)Nc1ccccc1C` (stereo unspecified) as the compound, how does the Potency read?
Answer: The Potency was “inactive”.

Question: For `CCOC(=O)NNc1ccc(N(CC)CC(C)O)nn1` (stereo unspecified), which Potency is on record?
Answer: The Potency was “inactive”.

Question: With `CN1C(=O)OC(C)(C)C1=O` as the compound, how does the Potency read?
Answer: The Potency was “inactive”.

Question: Which Potency does the source give for `CC1(C)O[C@@H]2C[C@H]3[C@@H]4C[C@H](F)C5=CC(=O)C=C[C@]5(C)[C@@]4(F)[C@@H](O)C[C@]3(C)[C@]2(C(=O)CO)O1` here?
Answer: Its Potency is “inactive”.

Question: For `O=C1c2ccccc2C(=O)c2c1ccc(O)c2O`, which Potency is on record?
Answer: Its Potency is “inactive”.

Question: With `Cc1ncc(CO)c(CO)c1O` as the compound, how does the Potency read?
Answer: Its Potency is “inactive”.

Question: For `Nc1nc(/C(=C/CC(=O)O)C(=O)N[C@@H]2C(=O)N3C(C(=O)O)=CCS[C@H]23)cs1`, which Potency is on record?
Answer: Its Potency is “inactive”.

Question: With `Cc1oc(=O)oc1CN1CCN(c2cc3c(cc2F)c(=O)c(C(=O)O)c2n3C(C)S2)CC1` (stereo unspecified) as the compound, how does the Potency read?
Answer: Its Potency is “inactive”.

Question: With `O=c1[nH]c(=O)n([C@H]2C[C@H](O)[C@@H](CO)O2)cc1I` as the compound, how does the Potency read?
Answer: The Potency was “inactive”.

Question: For `O=C(O)c1cc(=O)[nH]c(=O)[nH]1`, which Potency is on record?
Answer: Its Potency is “inactive”.

Question: For `N#C[C@H]1C[C@H]2C[C@@H]2N1C(=O)[C@@H](N)C12CC3CC(CC(O)(C3)C1)C2`, which Potency is on record?
Answer: The Potency was “inactive”.

Question: With `OCCOCCN1CCN(C2=Nc3ccccc3Sc3ccccc32)CC1` as the compound, how does the Potency read?
Answer: Its Potency is “inactive”.

Question: Which Potency does the source give for `NS(=O)(=O)c1cc(C(=O)NN2C[C@H]3[C@H]4CCC(C4)[C@H]3C2)ccc1Cl` here?
Answer: Its Potency is “inactive”.

Question: Which Potency does the source give for `CCOC(=O)[C@H](CCc1ccccc1)N[C@H]1CCCN2CCC[C@@H](C(=O)O)N2C1=O` here?
Answer: Its Potency is “inactive”.

Question: For `O=C(CCOCCOCCOCCOCCC(=O)Nc1c(I)cc(I)c(C(=O)O)c1I)Nc1c(I)cc(I)c(C(=O)O)c1I`, which Potency is on record?
Answer: The Potency was “inactive”.

Question: With `C=CCc1ccc(O)c(OC)c1` as the compound, how does the Potency read?
Answer: The Potency was “inactive”.

Question: Which Potency does the source give for `CC(C)C(=O)c1c(C(C)C)nn2ccccc12` here?
Answer: The Potency was “inactive”.

Question: With `CCCC(O)C(CC)CO` (stereo unspecified) as the compound, how does the Potency read?
Answer: Its Potency is “inactive”.

Question: With `CC(C)(O/N=C(\C(=O)N[C@@H]1C(=O)N2C(C(=O)[O-])=C(C[n+]3ccccc3)CS[C@H]12)c1csc(N)n1)C(=O)O` as the compound, how does the Potency read?
Answer: The Potency was “inactive”.

Question: Which Potency does the source give for `Cn1c(=O)c2[nH]c(Br)nc2n(C)c1=O` here?
Answer: Its Potency is “inactive”.

Question: With `C=CC(N)CCC(=O)O` (stereo unspecified) as the compound, how does the Potency read?
Answer: The Potency was “inactive”.

Question: Which Potency does the source give for `CCCCCCOc1ccccc1C(N)=O` here?
Answer: The Potency was “inactive”.

Question: With `CNC[C@H](O)[C@@H](O)[C@H](O)[C@H](O)CO` as the compound, how does the Potency read?
Answer: The Potency was “inactive”.
